Assay outcomes: PubChem, National Center for Advancing Translational Sciences (NCATS)
This excerpt belongs to a sample that is enriched for hits.
IL1B secr inh = blocks inflammasome-driven IL-1 beta release; activity change, % at 57.5 µM; hit rate 4.7% among 360,000; THP-1 LPS/ATP IL-1B secretion, AlphaLISA, 16 h; active compounds read low; in the data active = activity change below about -50%; inconclusive = mostly about -30% to -49%
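Secreted IL-1B measured by AlphaLISA bead assay after 16 h compound exposure of THP-1 cells; compounds (final up to 57.5 uM) added 1 h before LPS (250 ng/mL) and ATP (1.25 mM) stimulation; lower signal means less secretion.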
TDP1 cell CPT = growth inhibition of DT40 Tdp1-/-;hTDP1 cells with camptothecin (screen for TDP1 inhibitors); Potency, µM (top dose mostly 46.2 µM), usual class: inhibitors; chicken DT40 Tdp1-/-;hTDP1 cells + 20 nM CPT, ATP luminescence, 48 h; hit rate 12% among 420,000; also: nearly all actives have a fitted effect of over 55% in size
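Cell growth measured by CellTiter-Glo luminescence after a minimum 48 h, 37 C compound exposure with 20 nM CPT in Tdp1-knockout DT40 cells stably expressing hTDP1, seeded 400/well; qHTS titration format.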
DT40 TDP1 no CPT = qHTS for Inhibitors of human tyrosyl-DNA phosphodiesterase 1 (TDP1): qHTS in cells in absence of CPT | DT40 Tdp1-/- hTDP1 cells, no CPT, ATP luminescence, 48 h | Potency, µM (doses to about 46.2 µM), hits mostly inhibitors | hit rate 15% among 420,000 | AID 686978, 2013; also: nearly all actives have a fitted effect of over 55% in size
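Seeded 400 DT40-hTDP1 cells/well (vehicle DMSO, no 20 nM CPT); pinned compounds; ≥48 hr at 37 °C; CellTiter-Glo luminescence as viability measure.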
HT1080NT lethal = kills 2HG-producing HT-1080-NT fibrosarcoma cells; hit rate 1.6% among 360,000; HT-1080-NT fibrosarcoma viability, CellTiter-Glo ATP luminescence, 48 h; Potency, µM (top dose mostly 46.1 µM), hits mostly cytotoxic;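 also: NT is the 2HG producing partner of a matched IDH1 knockdown line; nearly all actives have a fitted effect of over 55% in size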
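Viability by CellTiter-Glo luminescence after 48 h compound exposure at 37C of HT-1080-NT cells (750/well, RPMI, 5% FBS). % activity scaled between DMSO wells and medium-only wells, then curve-fitted and categorized by curve class.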
HT1080 IDH1KD tx = toxicity to HT-1080 IDH1 knockdown cells (counter line) | HT-1080 IDH1 knockdown viability, ATP luminescence, 48 h | Potency, µM (series often up to 46.1 µM), actives largely listed as cytotoxic | hit rate 2% among 360,000 | AID 686971
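Assay cells: HT-1080 with IDH1 knockdown, 750 per well, RPMI/5% FBS. Exposure: 48 h at 37 °C following 2 h pre-incubation. Read: CellTiter-Glo luminescence; fitted concentration-response, curve class assigned.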
ALOX12 inh = inhibitors of human 12S-lipoxygenase ALOX12; purified 12hLO, xylenol orange hydroperoxide absorbance; Potency, µM (top dose mostly 108 µM), usual class: inhibitors; hit rate 1.1% among 580,000
Target sequence (P18054 whole entry, looked up): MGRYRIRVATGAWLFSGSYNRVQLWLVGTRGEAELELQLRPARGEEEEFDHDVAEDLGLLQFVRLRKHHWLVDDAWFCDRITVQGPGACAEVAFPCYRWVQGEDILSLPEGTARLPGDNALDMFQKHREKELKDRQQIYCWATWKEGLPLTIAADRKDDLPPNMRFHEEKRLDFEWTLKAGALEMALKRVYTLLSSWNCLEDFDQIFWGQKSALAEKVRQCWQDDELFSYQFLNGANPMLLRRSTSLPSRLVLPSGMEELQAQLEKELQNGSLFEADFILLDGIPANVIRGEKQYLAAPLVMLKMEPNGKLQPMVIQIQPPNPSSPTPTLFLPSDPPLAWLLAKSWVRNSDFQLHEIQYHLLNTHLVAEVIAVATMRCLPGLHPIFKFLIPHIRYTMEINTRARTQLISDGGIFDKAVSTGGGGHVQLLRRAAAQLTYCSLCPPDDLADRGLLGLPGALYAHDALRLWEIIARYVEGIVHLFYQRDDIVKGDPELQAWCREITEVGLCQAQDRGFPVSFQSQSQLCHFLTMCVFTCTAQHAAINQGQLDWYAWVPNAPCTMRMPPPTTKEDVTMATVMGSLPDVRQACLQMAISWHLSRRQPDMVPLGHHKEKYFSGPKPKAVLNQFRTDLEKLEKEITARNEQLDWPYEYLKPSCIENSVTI
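Purified human 12hLO (150 nM final) in 25 mM Hepes, 0.01% Triton X-100, pH 7.0 was preincubated 15 min at room temperature with compound. Then 40 uM arachidonic acid was added, 30 min. Hydroperoxide was read by Fe-XO absorbance ratio 573/405 nm.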
Hits are given with their value; 0 = inactive; ? = inconclusive; - = no result shown; ! = not active in a repeat; [ ] = dose if it differs, or a comment. Unless noted, calls follow the shape of the dose curve; as a rule, active = well fitted curve in the direction sought with a large enough effect; inconclusive = small, poorly fitted or top-dose-only effect, or another doubt; inactive = no such curve, though single readings can be large; an effect the other way counts as inactive or inconclusive.

SMILES	IL1B secr inh	TDP1 cell CPT	DT40 TDP1 no CPT	HT1080NT lethal	HT1080 IDH1KD tx	ALOX12 inh
CC(C)CCN1CCNC(=O)C1CC(=O)N(Cc1cnn(C)c1)C1CC1 (stereo unspecified)	-	-	-	-	-	0
CC(=O)c1cccc(N=c2scc(-c3ccc(S(=O)(=O)N4CCOCC4)cc3)n2CCO)c1	0	6.51µM	2.59µM	0	0	0
O=C(NCc1cccc(Cl)c1)C1CCN(c2nn3cc(-c4ccc(F)cc4)nc3s2)CC1	-	?	?	-	-	0
C=CCn1c(O)c(N=Nc2nc3ccccc3c(=O)n2-c2ccccc2)c2ccccc21	0	0	12µM	0	0	0
Oc1cc(-c2nc3ccccc3s2)cc2c1OCCN(Cc1cccn1-c1ccccn1)C2	-	0	0	-	-	?
COc1ccc(C)cc1NC(=O)C1CN(S(=O)(=O)c2cccnc2)CC12CCCCC2 (stereo unspecified)	-	-	-	-	-	0
Clc1ccccc1Nc1ncnc2c1nc1n2CCCCC1	-	8.2µM	?	-	-	0
CCCCCCCCCCC1=C(C)C(=O)C(OC)=C(OC)C1=O	-	0	?	-	-	0
CCc1nnc(NC(=O)c2sc3nc4cc(C)ccc4cc3c2N)s1	0	2.59µM	2.91µM	0	0	?
CN(c1ccccc1)S(=O)(=O)c1cccc(NC(=O)COc2cccc([N+](=O)[O-])c2)c1	0	?	23.1µM	0	0	0
N#CC1(C(=O)NCc2cccc(NC(=O)C3CCCC3)c2)CCCC1	-	-	-	-	-	0
CCOC(=O)C(C#N)C(C#N)c1ccccc1 (stereo unspecified)	-	-	-	-	-	0
N#Cc1nc(-c2ccc(S(=O)(=O)N3CCCCCC3)cc2)oc1NCc1ccco1	-	-	-	-	-	0
Clc1ccc(CNc2ccc(N3CCN(Cc4ccccc4)CC3)cc2)cc1	-58	?	?	0	?	0
O=C(CCNS(=O)(=O)c1ccc2c(c1)CCN2C(=O)C1CC1)Nc1ccc(F)cc1F	-	8.2µM	13µM	-	-	0
c1ccc(-c2cn(CC3CCCCC3)nn2)cc1	0	?	13µM!	0	0	0
CC(C(=O)N(C)Cc1ccccc1)S(=O)(=O)Cc1cccc(Cl)c1 (stereo unspecified)	-	-	-	-	-	0
Cc1ccc(Cn2ccc(=O)c(OCc3ccccc3)c2C)cc1	0	?	?	0	0	0
Cc1ccc(N(C(C)C(=O)Nc2cc(Cl)ccc2Oc2ccccc2)S(C)(=O)=O)cc1 (stereo unspecified)	-69.2	?	?	?	0	0
COc1ccc2[nH]cc(CCNC(=O)C3CC(=O)N(c4n[nH]c5cccc(F)c45)C3)c2c1 (stereo unspecified)	-	-	-	-	-	0
COc1ccc(NC(=O)c2oc3ccccc3c2NC(=O)Cc2ccc(F)cc2)c(OC)c1	-	12µM	8.2µM	-	-	0
O=C(Nc1ccccc1Cl)c1cc(C2CCCCN2C(=O)C2CCCCC2)on1 (stereo unspecified)	0	0	?	0	0	0
O=C(CCl)N(c1ccccc1)c1ccccc1	-108.0	2.06µM	1.84µM	6.51µM	5.17µM	0
Cc1cccc(OCc2ccc(C(N)=O)cc2)c1	-	-	-	-	-	0
CC(=O)Nc1ccc(NC(=O)Cc2ccc(S(=O)(=O)N3CCCCC3)s2)cc1	0	?	?	0	0	0
SMILES	IL1B secr inh	TDP1 cell CPT	DT40 TDP1 no CPT	HT1080NT lethal	HT1080 IDH1KD tx	ALOX12 inh
Cc1ccc(-c2csc(=Nc3ccccc3)n2Cc2ccc3c(c2)OCO3)cc1C	-	?	6.51µM	-	-	0
COc1ccc(-c2cc3nc(NCCCN(C)C)n(C)c(=O)c3s2)cc1OC	0	?	?	0	0	0
COC(=O)c1ccc(OCc2cc(OC)c(Br)cc2OC)cc1	-	-	-	-	-	0
Cc1ccc(-c2nc3ccc(Br)cc3c(=O)o2)cc1C	-	-	-	-	-	0
CCOc1ccc(S(=O)(=O)n2ccnc2CC)cc1C	-	-	-	-	-	0
O=c1n(Cc2ccccc2Cl)c2sc3c(c2c2ncnn12)CCCC3	0	?	?	0	0	0
C[C@H](CO)N1C[C@H](C)[C@H](CN(C)S(=O)(=O)c2cccs2)Oc2ccc(NC(=O)Nc3ccc4c(c3)OCO4)cc2CC1=O	?	?	16.4µM	?	?	0
O=C(Cc1ccccn1)N1CCCC(c2nn(-c3ccccc3)c(=O)[nH]2)C1 (stereo unspecified)	-	-	-	-	-	0
O=C(Nc1n[nH]c(=S)s1)c1ccc2ccccc2c1	0	0	0	0	0	0
COc1ccccc1-c1nc2n(n1)C(c1ccccc1Cl)C(C(=O)Nc1cccnc1)=C(C)N2 (stereo unspecified)	-	?	21µM	-	-	0
C/C(=N\Nc1cccc2cccnc12)c1ccccn1	0	0.731µM	0.92µM	?	0	0
CC1=NN(c2ccccc2)C(=O)/C1=C/C=C/c1ccc(N(C)C)cc1	0	23.1µM	23.1µM	0	0	0
Clc1ccc(C=NNc2ccccn2)c(Cl)c1	0	0	0	0	?	0
CC1CCCC(C)N1C(=O)c1cc(-c2ccc3c(c2)OCO3)on1 (stereo unspecified)	0	?	26µM	0	0	0
CC1=C(C(=O)N(C)C)CC(CC(=O)NCC2CCCCC2)C(=O)N1Cc1ccc(C(C)(C)C)cc1 (stereo unspecified)	0	?	16µM	0	0	0
COc1ccc(CNC(=O)CN(C)Cc2ccc(SC)cc2)cc1	0	?	?	0	0	0
CCc1ccc(-c2cc(C)no2)cc1S(=O)(=O)N1CCN(c2ccccn2)CC1	0	?	?	?	0	0
CCN(CC)S(=O)(=O)c1ccc(NC(=O)CCc2c(C)nc3cc(-c4ccc(Cl)cc4)nn3c2C)cc1	-	4.6µM	3.7µM	-	-	0
CCCc1cc(=O)n2nc(N3CCC(C(=O)N4CCN(c5ccc(OC)cc5)CC4)CC3)sc2n1	0	2.6µM	5.8µM	?	13µM	?
Cc1ccc(CNC(=O)C(Cc2ccccc2)NS(=O)(=O)c2ccc(Br)s2)cc1 (stereo unspecified)	-75.0	0	?	?	0	0
CC(C)c1ccc(CN2CCCC3(CCN(C(=O)c4ccsc4)C3)C2)cc1 (stereo unspecified)	-	-	-	-	-	0
O=S1(=O)CC(N2CCN(Cc3ccccc3F)CC2)CN1Cc1cn(Cc2ccc(F)cc2)nn1 (stereo unspecified)	0	0	?	0	?	0
CN(C)CCCN(C(=O)CCc1ccccc1)c1nc2c(F)cccc2s1	?	?	?	0	0	0
O=C(C1CCCO1)N1N=C(c2ccc(Br)cc2)CC1c1ccco1 (stereo unspecified)	?	?	15µM	0	0	?
